From PubChem BioAssay AID504400 (The Scripps Research Institute Molecular Screening Center, 2011)
Values without a mark were called inactive. The rule behind the calls is not given here.

System: Imidazoline I2
Assay: CYP450 and receptor off-target profile – biochemical, Ricerca HitProfilingScreen, selectivity assay for S1P4 agonist project, late-stage follow-up (AID 504400)
Settings: Ricerca radioligand binding/enzyme panel plus CYP450, Central, at 10 µM, active compounds read high

## Clc1ccc(OCCOc2ccc(Br)nc2Br)c(Cl)c1
  inhibition: 9%
